# Laboratory results: PubChem BioAssay AID1852 (Sanford-Burnham Center for Chemical Genomics, 2009)
# Out of some 2,500 compounds screened, about 1,100 (44%) were called active.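 How the source made its calls: active means inhibition above 50% at 4 µM in the single-point screen; inactive means inhibition of 50% or less.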 So high a share suggests a set chosen from earlier hits. Some of the results follow.
# Assay: blockers of TNF-a NF-kB luciferase induction – cell-based, HEK293T NF-kB-Luc, luminescence, selectivity assay for NOD1/NOD2 signaling inhibitor project, primary screen (AID 1852)
# Details: TNF-a induced, 14 h, at 4 µM, stronger effect = higher value
row,SMILES,inhibition
1,Cc1ccc(C)c(Oc2cc(NC(=O)CCCn3nc(C)c([N+](=O)[O-])c3C)cc([N+](=O)[O-])c2)c1,-13.6% (inactive)
2,Cc1[nH]nc2ncc(C(=O)c3ccccc3O)cc12,67.9% (active)
3,CCCCc1cc(=O)oc2cc(O)cc(O)c12,21.4% (inactive)
4,O=[N+]([O-])c1ccc(O)c(/C=N/Nc2ccccc2[N+](=O)[O-])c1,69.5% (active)
5,O=C(CN1CCc2cc3c(cc2C1)OCCCO3)Nc1c(F)cccc1F,-3.8% (inactive)
6,O=C1/C(=C/c2ccncc2)CCC/C1=C\c1ccncc1,89.9% (active)
7,N#CC1=C(SCC(=O)NC23CC4CC(CC(C4)C2)C3)NC(=O)C(C#N)C12CCCCC2 (stereo not drawn),66.1% (active)
8,CC(=O)c1ccc(N2CCN(c3ccnc4cc(Cl)ccc34)CC2)cc1,45.2% (inactive)
9,CCN1C(=O)C(CC(=O)Nc2cccc(C(C)=O)c2)S/C1=N\c1ccccn1 (stereo not drawn),-2.9% (inactive)
10,Cc1cc(Br)ccc1NC(=O)c1cnc(N2CCN(c3ccccn3)CC2)c2ccccc12,73.3% (active)
11,COCCn1c(C)cc(C(=O)CSc2nnc3ccccn23)c1C,17.3% (inactive)
12,Cc1cc([N+](=O)[O-])ccc1-c1ccc(/C=N/NC(=O)c2ccc(Br)o2)o1,-0.2% (inactive)
13,c1ccc(CCCNc2ncccn2)cc1,19% (inactive)
14,Cc1c(Cc2ccccc2)c(=O)oc2cc(O)cc(O)c12,-8.9% (inactive)
15,C/C(=N\NC(=O)C(C)Oc1ccc([N+](=O)[O-])cc1)c1ccccn1 (stereo not drawn),103% (active)
16,Cc1cc(C(=O)NC2CCCc3c2cnn3-c2cccc(C)c2C)n(C)n1 (stereo not drawn),56.4% (active)
17,O=C(c1ccc(S(=O)(=O)c2cccc(Cl)c2)c([N+](=O)[O-])c1)N1CCN(Cc2ccccc2)CC1,53.1% (active)
18,Cc1noc2ncnc(Oc3ccc(Cl)cc3Cl)c12,-0.2% (inactive)
19,O=Cc1[nH]c2ccccc2c1N(C(=O)CCl)c1ccccc1,31.9% (inactive)
20,CCN(C(=O)c1cnc(N2CCN(c3ncccn3)CC2)c2ccccc12)c1cccc(Cl)c1,46.7% (inactive)
21,Cc1ccccc1NC(=O)/C=C/c1ccc([N+](=O)[O-])s1,104% (active)
22,CC1CN(CCCCOc2ccc(Cl)c3ccccc23)CC(C)O1 (stereo not drawn),8.2% (inactive)

row,SMILES,inhibition
1,Brc1ccc2ncnc(Nc3cccc4ccccc34)c2c1,104% (active)
2,CN1C(=O)/C(=C/c2ccccc2Cl)Sc2ccc(C(=O)N3CCCC3)cc21,89% (active)
3,COc1ccc(C(C(=O)NC2CCCCC2)N(C(=O)CCl)c2ccccc2Cl)cc1 (stereo not drawn),6.2% (inactive)
4,Cc1cc(NC(=O)/C=C/c2ccc(F)cc2)n(-c2nc3ccccc3[nH]2)n1,-3.9% (inactive)
5,Cc1cccc(N2CCN(C(=S)NCCc3ccccc3)CC2)c1C,-31.3% (inactive)
6,CCOc1ccc(NS(=O)(=O)c2ccc3[nH]c(=O)[nH]c3c2)cc1,88.5% (active)
7,C=CCn1c(SCC(=O)Nc2sccc2C(N)=O)nc2sc(CC)cc2c1=O,44.9% (inactive)
8,CCOC(=O)C1(CCc2ccccc2)CCN(C(=O)CN2C(=O)CSC2=O)CC1,-1.6% (inactive)
9,CCn1nc([N+](=O)[O-])c(C(C#N)c2nc3cc(C(F)(F)F)ccc3s2)c(Cl)c1=O (stereo not drawn),34.1% (inactive)
10,COc1ccc(Cn2c(O)c(C=Nc3ccccc3C(=O)O)c3ccccc3c2=O)cc1,69.6% (active)
11,Cc1ccc(C(=O)Nc2sc3c(c2C(=O)O)CCCC3)o1,-42.9% (inactive)
12,CS(=O)(=O)c1ccc(S(=O)CC(=O)OCc2ccccc2)c([N+](=O)[O-])c1 (stereo not drawn),50.2% (active)
13,COC(CN(C(=O)CCl)C(C(=O)NC1CCCCC1)c1ccccc1C)OC (stereo not drawn),63.2% (active)
14,COc1ccc(-c2csc3ncnc(NCCCO)c23)cc1,60.7% (active)
15,COc1ccc(CNC(=O)c2ccc3ccccc3n2)cc1OC,38% (inactive)
16,CCC(=O)NC(/C=C/c1ccccc1)c1cc([N+](=O)[O-])c2cccnc2c1O (stereo not drawn),81.6% (active)
17,COc1ccc(-c2nnc(NC(=O)c3ccc([N+](=O)[O-])o3)o2)c(OC)c1,49.5% (inactive)
18,O=C(O)CSc1ncnc2sc3c(c12)CCCC3,31.1% (inactive)
19,O=C1CCN(CCc2ccccc2)CCN1CCOc1ccccc1,-6.2% (inactive)
20,Cc1ccc(-c2csc(N3CCN(CCCn4c(-c5ccncc5)nc5ccccc54)CC3)n2)cc1,-10.9% (inactive)
21,Cn1nccc1C(=O)N/N=C/c1c(O)ccc2ccccc12,66.6% (active)
22,O=C(c1ccccc1)N1CCSc2sccc2C1=O,52.7% (active)

row,SMILES,inhibition
1,Cc1csc2ncnc(NC3CCN(Cc4ccccc4)CC3)c12,32.1% (inactive)
2,Cc1ccc(S(=O)(=O)NC(CC(C)C)C(=O)N2CC(C)OC(C)C2)cc1 (stereo not drawn),9.2% (inactive)
3,O=C(CCCN1C(=O)/C(=C/c2ccccc2Cl)SC1=S)NNC(=O)c1ccncc1,87% (active)
4,O=[N+]([O-])c1cc(S(=O)(=O)Nc2cccc(C(F)(F)F)c2)ccc1-n1nnc2ccccc21,68.7% (active)
5,COc1ccc(N(C(=O)CCl)C(C(=O)NCCc2ccccc2)c2cccs2)cc1 (stereo not drawn),60.3% (active)
6,CCOC(=O)/C=C/C(=O)Nc1cccc([N+](=O)[O-])c1,72.3% (active)
7,COc1cc(CNc2ccc3[nH]c(=O)[nH]c3c2)ccc1OCc1ccc(F)cc1Cl,28.6% (inactive)
8,Cc1cc(OCC(=O)Nc2ccncc2)cc(C)c1Br,34.4% (inactive)
9,Cc1ccc(/C=C2/SC(=S)N(CCCC(=O)Nc3ccc(O)cc3)C2=O)cc1,-26% (inactive)
10,COc1ccc(-c2cc(=O)oc3cc(OCC(=O)Nc4ccc(CCO)cc4)ccc23)cc1,38.3% (inactive)
11,CCC1CCCCN1S(=O)(=O)c1ccc(C(=O)Nc2nnc(-c3ccccc3Cl)o2)cc1 (stereo not drawn),70.3% (active)
12,Cc1ccc(-c2noc(CCCC(=O)NC3CCCCC3)n2)cc1,29.6% (inactive)
13,COc1ccc(-c2nc3nc(N)nn3cc2C)cc1F,22.9% (inactive)
14,CC(NC(=O)OCc1ccccc1)C(=O)Oc1cc2oc(=O)cc(-c3ccccc3)c2cc1Cl (stereo not drawn),55.2% (active)
15,COc1ccc(/C=c2/sc3nc(-c4ccccc4)c(-c4ccccc4)n3c2=O)cc1,-25.7% (inactive)
16,CCOc1ccc2nc(NC(=O)c3ccccn3)sc2c1,102% (active)
17,CCCCN1/C(=C/c2ccc3ccccc3[n+]2CC)Sc2ccccc21,45.1% (inactive)
18,CC1Cc2cc(-c3csc(NC(=O)Cc4cccs4)n3)ccc2N1S(C)(=O)=O (stereo not drawn),60.6% (active)
19,O=C(O)COc1ccc(-c2nccc(-c3ccccn3)n2)cc1,43.3% (inactive)
20,CCOC(=O)N1CCN(C(=O)c2ccc(Cn3c(=S)[nH]c4cc5c(cc4c3=O)OCO5)cc2)CC1,55.2% (active)
21,CC(C)(C)OC(=O)NCCc1nnc(S(=O)(=O)Cc2ccc(Cl)cc2Cl)o1,45.3% (inactive)
22,COc1ccc(NC(=O)COC(=O)/C=C/C(=O)OCC(=O)Nc2ccc(OC)c(Cl)c2)cc1Cl,17.7% (inactive)

row,SMILES,inhibition
1,O=[N+]([O-])c1ccc(N/N=C/c2sc(N3CCOCC3)nc2-c2ccccc2)c(S(=O)(=O)Nc2ccc(Cl)cc2)c1,60.9% (active)
2,CC(=O)c1c(C)[nH]c(C(=O)COC(=O)c2cccc(S(=O)(=O)N(C)c3ccccc3)c2)c1C,84.9% (active)
3,CCN1CCN(Cc2ccc(NC(=O)c3ccc(C)c(NC(=O)c4ccno4)c3)cc2C(F)(F)F)CC1,-16.6% (inactive)
4,CCc1cc2c3c(c1)C(C)CC(C)(C)N3C(=O)/C2=C1\SC(=O)NC1=O (stereo not drawn),6.9% (inactive)
5,CC(Nc1ncnc2sccc12)c1ccccc1 (stereo not drawn),35.1% (inactive)
6,N#C/C(=C(/O)COc1ccc(Cl)cc1)c1nc2ccccc2s1,73.1% (active)
7,COc1cc(S(=O)(=O)NCc2ccncc2)ccc1Br,45.8% (inactive)
8,C=CCN(c1ccccc1OC)S(=O)(=O)c1ccc(Cl)c(C(=O)Nc2ccc(N3CCOCC3)cc2)c1,25.4% (inactive)
9,CC1CCN(Cc2c(C(=O)N/N=C/c3cc(Br)ccc3O)nnn2-c2nonc2N)CC1,95.1% (active)
10,COc1cc(OC)cc(-c2nnc(NC(=O)c3ccc4c(c3)OCCO4)o2)c1,105% (active)
11,Cc1nnc(SCC(=O)N2CCC(c3noc4ccc(F)cc34)CC2)s1,84.5% (active)
12,Cc1ccc(C(=O)N2CCN(c3ccc(F)cc3)CC2)cc1S(=O)(=O)N1CCCCC1,43.8% (inactive)
13,CCCn1c(SCC(=O)Nc2nc3c(s2)CCCC3)nc2c1c(=O)n(C)c(=O)n2C,71.4% (active)
14,Cc1ccc(NC(=O)O/N=C/c2c(C)nn(C(C)(C)C)c2C)cc1Cl,90.2% (active)
15,CCc1nc(SCC(=O)N2CCN(c3ccccc3)CC2)c2oc3ccccc3c2n1,0.6% (inactive)
16,CC(=O)c1cccc(NS(=O)(=O)c2ccc(-c3cnc(C4CC4)o3)cc2)c1,66.3% (active)
17,COc1ccc(CCNc2cc(N3CCN(C(=O)c4ccccc4F)CC3)ccc2[N+](=O)[O-])cc1OC,85.7% (active)
18,Cc1cc(C(=O)COC(=O)c2ccccc2Br)c(C)n1CC1CCCO1 (stereo not drawn),-5.9% (inactive)
19,CCOC(=O)C1CCCN(C(=O)c2ccc3c(=O)n(CCOC)c(=S)[nH]c3c2)C1 (stereo not drawn),21.6% (inactive)
20,CSc1ncc(C(=O)Nc2cccc(S(N)(=O)=O)c2)n1-c1ccccc1,8.6% (inactive)
21,O=C(CN1CCN(c2ccccn2)CC1)Nc1cccc(Br)c1,13.8% (inactive)
22,CC(=O)Oc1c(C)cc(Cl)cc1C(=O)Nc1ccc([N+](=O)[O-])cc1Cl,98.1% (active)
